# Screening results from PubChem BioAssay.
# Compounds with a hit are over-represented: about 4.7% of the library has one in this group of screens.
# D1 antag: human D1 dopamine receptor antagonism | activity change, negative = inhibition, % at 10 µM | HEK293 TREx D1 cells, calcium flux, dopamine EC80; active compounds read low | 3.2% of 360,000 active | P21728; in the data active = activity change below about -30%; note: % is set by controls: 0 for no effect and ±100 for the full control effect
#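 Compound effects on dopamine-evoked calcium signalling were measured in tetracycline-induced HEK293 Trex D1 cells. Dopamine at EC80 followed a 180 s compound pre-read, and fluorescence was tracked kinetically for 180 s more.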
# D1 potentiator: potentiators of human D1 dopamine receptor; P21728; HEK293 TREx D1 cells, calcium flux, dopamine EC20 potentiation; potentiation, % at 10 µM; 0.036% of 360,000 active; AID 504651; in the data active = potentiation above about 30%; note: 0% is about no effect
# TRHR ag: TRH receptor (human) agonism | P34981 | TRHR cells, calcium flux fluo-8, FDSS agonist mode | activation, % at 2 µM | 0.18% of 360,000 active | AID 493084; note: 0% is about no effect
# Target sequence (P34981 whole entry, looked up): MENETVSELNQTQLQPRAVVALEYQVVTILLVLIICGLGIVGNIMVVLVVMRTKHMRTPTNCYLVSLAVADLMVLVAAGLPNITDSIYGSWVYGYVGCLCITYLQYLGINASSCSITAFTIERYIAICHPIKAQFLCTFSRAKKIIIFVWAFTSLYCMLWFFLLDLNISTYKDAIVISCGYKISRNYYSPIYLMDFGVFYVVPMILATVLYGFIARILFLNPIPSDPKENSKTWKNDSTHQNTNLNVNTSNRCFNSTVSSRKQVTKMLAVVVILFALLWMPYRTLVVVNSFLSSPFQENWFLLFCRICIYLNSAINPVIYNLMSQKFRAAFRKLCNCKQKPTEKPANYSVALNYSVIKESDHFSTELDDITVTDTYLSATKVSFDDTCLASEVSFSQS
#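 Fluo-8-loaded TRHR cells; 10 s baseline, compound added, kinetic Ca2+ fluorescence read 1/s, agonist mode.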
# TRHR PAM: TRH receptor (human) allosteric enhancement; AID 493056; enhancement, % at 2 µM; 0.66% of 360,000 active; TRHR cells, fluo-8 calcium fluorescence, EC20 TRH enhancement; P34981; in the data active = enhancement above about 30%; note: 0% is about no effect
#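 Enhancer read-out: after compound pinning and an initial kinetic agonist-mode read, an EC20 of TRH (10 nM final) was injected and fluo-8 calcium signal (Ex 480/Em 530) followed at 1 s/cycle for 100 cycles in TRHR-expressing cells.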
# D1 ag: activates the human D1 dopamine receptor; P21728; HEK293 T-REx D1 cells, calcium flux, agonist mode; activation, % at 2 µM; 1% of 360,000 active; AID 504660; note: 0% is about no effect
#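 Tetracycline-induced HEK293 TREx D1 cells, force-coupled to calcium signalling, were dye-loaded with a no-wash calcium kit. Compound was pin-added after a 10 s baseline. Fluorescence was read kinetically at 1 cycle/s for 180 s, with calcium rises flagged as agonism.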
# Numbers without * were called inactive; . = no result given. Cut-off read from the data, not from the text of the source, unless noted: active = activation above about 30%; inactive = the rest.
SMILES,D1 antag,D1 potentiator,TRHR ag,TRHR PAM,D1 ag
C/C=C/C(=O)OCC(=O)Nc1ccc(SC(F)F)cc1,-33*,-7,-1,-8,6
CCCOC(=O)C1[C@H]2C(=O)N(C(C)c3ccc(OC)cc3)C[C@]23C=C[C@H]1O3 (stereo partly specified),4,-1,0,1,1
O=C(CCCc1c[nH]c2ccccc12)N[C@@H](Cc1c[nH]c2ccccc12)C(=O)O,-19,4,0,-5,0
Cc1cc2nc(CSc3ccccc3)cc(=O)n2[nH]1,-33*,2,0,-5,2
CCOc1ccccc1NC(=O)Cn1c(=O)nc(-c2ccccc2F)c2cc(Cl)ccc21,-43*,2,0,0,-3
CCc1nc(SCC(=O)N2CCCCCC2)c2c(=O)n(C)c(=O)n(C)c2n1,-34*,0,0,0,3
COc1ccc(/C=C2\SC(=Nc3ccccc3)NC2=O)cc1,1,-6,2,10,3
CCC1OC23CCCCC2C(C#N)(C(=N)O3)C1(C#N)C#N (stereo unspecified),-18,-7,6,-2,5
CCc1ccc(OC)c(S(=O)(=O)NCCOc2ccccc2)c1,3,-6,-2,31*,4
COc1ccc(Cn2c(C(=O)O)c(CNC3CCC(C)CC3)c3ccc(C)cc32)cc1 (stereo unspecified),28,2,0,0,1
CCc1c(C)c2ccc(O)c(CN3CCN(c4ccc(F)cc4)CC3)c2oc1=O,8,0,0,4,-1
Cc1ccc(C(=O)/C=C/c2cc(Br)cc(Br)c2O)o1,-5,-3,13,-2,43*
Oc1ccc(/C=N/N(c2ccccc2)c2ccccc2)cc1O,-38*,1,1,-9,2
CCCC1(c2ccccc2)NC(=O)N(CC(=O)c2[nH]c(C)c(C(=O)OCC)c2C)C1=O (stereo unspecified),42,4,-1,5,39*
O=C(CSc1ccc(-c2ccccn2)nn1)Nc1cccc(F)c1,-7,-10,0,-7,7
COc1ccc(NC(=O)C2CCN(S(=O)(=O)c3ccc(N4CCCC4=O)cc3)CC2)c(OC)c1,-16,3,0,-1,0
Cc1ccc(-c2nc(C)c(CCNC(=O)c3ccccc3Br)s2)cc1,-1,-5,0,5,0
Cc1cc(OCC(=O)Nc2ccncc2)ccc1Cl,-38*,-3,0,-14,20
O=C(Nc1nccs1)c1ccc2c(c1)C(=O)N(Cc1cccnc1)C2=O,-5,-1,0,4,5
Cc1ccc(CN2CCC(c3nc4ccc(Cl)cc4[nH]3)CC2)cc1,-31*,-6,1,7,19
CCOC(=O)C1CCCN(c2c(N3CCC(N4CCCCC4)CC3)c(=O)c2=O)C1 (stereo unspecified),-33*,.,0,5,2
Cc1ccc(NS(=O)(=O)c2ccc(NC(=O)C3CCCO3)cc2)cc1 (stereo unspecified),0,-4,-1,10,39*
COc1cccc(CNc2ccc(F)c([N+](=O)[O-])c2)c1O,-31*,-8,1,-4,8
CCCCCCNC(=O)c1cn(CC)c2cc(N3CCN(C)CC3)c(F)cc2c1=O,-50*,-13,-1,1,87*
O=C(Nc1ccc(F)cc1)Nc1ccc2snnc2c1,-31*,-4,3,-6,48*
SMILES,D1 antag,D1 potentiator,TRHR ag,TRHR PAM,D1 ag
Cc1ccc(NC(=S)NC(=O)c2ccc(-c3ccc(Cl)cc3)o2)c(O)c1,5,-17,-3,3,1
O=C(NCCc1cccs1)C1CCC(=O)N(CCc2cccc(F)c2)C1 (stereo unspecified),2,2,0,-8,-1
Cc1ccc(C(=O)Nc2nnc(S(=O)(=O)N3CCCCCC3)s2)cc1,-2,-3,0,5,1
CCCc1nc2ccccc2n1CCOC,3,-4,0,-3,0
COc1ccc(CCNC(=O)COc2ccc(-c3ccc(C)cc3)cc2)cc1OC,-31*,-1,0,2,2
NC(=O)c1ccccc1NC(=O)Nc1cccc(Cl)c1,-42*,-13,1,13,1
COc1cc(NC(=O)Cn2ccc3ccccc3c2=O)cc(OC)c1OC,14,-2,0,6,0
CCOc1ccc(Cn2c(CNS(=O)(=O)c3cccc(Cl)c3)nc3cccnc32)cc1,-80*,-5,0,3,1
O=C(N/N=C\c1ccc(-c2ccccc2[N+](=O)[O-])o1)C1COc2cc3ccccc3cc2O1 (stereo unspecified),-5,-3,0,-3,2
Cc1ccc(Nc2nnc(-c3ccc(C)c(S(=O)(=O)N4CCN(C)CC4)c3)c3ccccc23)c(C)c1,-57*,-5,0,1,-1
Cn1c(SCc2cccc3ccccc23)nnc1-c1ccco1,-7,-4,-1,-4,1
FC(F)(F)c1cc(C(F)(F)F)c2ccc(N3CCN(c4ccc(Cl)cc4)CC3)nc2n1,7,-4,1,0,0
O=C(NC(=S)Nc1ccc(F)cc1)c1ccc2c(c1)OCCO2,-3,-4,1,33*,3
COc1cc(Cl)c(C)cc1Nc1nc2ccccc2c2nnc(C)n12,-4,-3,0,33*,3
CCS(=O)(=O)c1nc(S(=O)(=O)c2ccc(C)cc2)c(N2CCC(C)CC2)s1,-36*,-7,0,-2,4
Cc1ccccc1N(C)S(=O)(=O)c1nnc(NC(=O)c2ccco2)s1,-14,2,0,-3,3
COc1ccccc1Nc1nc(C)cs1,-3,3,1,-5,3
Fc1ccc(C2CCNCC2COc2ccc3c(c2)OCO3)cc1 (stereo unspecified),7,-5,2,3,38*
O=C(c1cccc(Cl)c1)N1c2ncnn2C2(CCCCC2)[C@@H]2CCCC[C@@H]21,-7,-1,-1,6,4
CC1=C(C(=O)Nc2ccc(C)cc2C)C(c2ccccc2[N+](=O)[O-])n2ncc(C(=O)Nc3ccccc3)c2N1 (stereo unspecified),3,-2,0,10,0
COc1cccc(-n2c(SCC(=O)N3CCCc4ccccc43)nc3c([nH]c4ccccc43)c2=O)c1,-35*,3,0,-5,0
O=C(CSc1nc(-c2ccccc2)c(-c2ccccc2)o1)Nc1nncs1,1,-4,-1,1,1
Cc1ccccc1C(=O)N1CCCC(N2CCN(Cc3ccc4c(c3)OCO4)CC2)C1 (stereo unspecified),-52*,-9,0,-4,2
N=c1n(N)c2ccccc2n1CC(=O)c1ccc(Br)cc1,-18,3,-1,33*,0
